Results reported in PubChem BioAssay (NCI).
Compounds without any hit were thinned out: in the full panel of roughly 83,000, 20% have a hit.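 How to read the values: 0–100, growth inhibition (40 = 60% inhibited); 0, no net growth; -100 to 0, cell death (-40 = 40% of starting cells died; -100 = all dead).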 Unmarked numbers belong to inactive results. Activity calls are given as the source filed them. How the source made its calls: active means growth percent below 10; inactive means the rest.

Experiments:
Assay in all cases: NCI-60 one-dose screen, 48 h (100 = growth as untreated, 0 = no growth, -100 = all killed)
Details in all cases: 10 µM unless noted
HCT-15 colon = test system: HCT-15 colon
HT29 colon = test system: HT29 colon
SNB-75 CNS = test system: SNB-75 CNS
SNB-19 CNS = test system: SNB-19 CNS
U251 CNS = test system: U251 CNS
PC-3 prostate = test system: PC-3 prostate
SK-MEL-5 melanoma = test system: SK-MEL-5 melanoma
UACC-62 melanoma = test system: UACC-62 melanoma
LOX IMVI melanoma = test system: LOX IMVI melanoma
SK-MEL-28 melanoma = test system: SK-MEL-28 melanoma

Row | Structure (SMILES) | growth (HCT-15 colon) | growth (HT29 colon) | growth (SNB-75 CNS) | growth (SNB-19 CNS) | growth (U251 CNS) | growth (PC-3 prostate) | growth (SK-MEL-5 melanoma) | growth (UACC-62 melanoma) | growth (LOX IMVI melanoma) | growth (SK-MEL-28 melanoma)
1 | CCN(CC)CCOc1ccc(NC(=O)C(C(C)C)N2C(=O)/C(=C/c3ccc(Br)cc3)SC2=S)cc1 (stereo not given) | -40.9% (active) | -5.87% (active) | 66% | 57.6% | 71.7% | 64.5% | 89.2% | 95.3% | 62.9% | 89%
2 | COc1cc(/C=C\c2cc(OC)c(OC)c(OC)c2)cc(NC(=O)/C=C/c2cc(OC)c(OC)c(OC)c2)c1OC | 34.6% | 32% | 51.8% | 72% | 71% | 29.3% | -45.3% (active) | 29.7% | 35.5% | 47.6%
3 | CCOc1ccc(/C=N/Nc2cc(C)nc3ccc(Br)cc23)cc1 | 57.9% | 100% | 99.9% | 99.7% | 77.5% | 81.4% | 84.9% | 90.5% | 84.4% | 91.6%
4 | N#C/C(=C\c1ccccn1)c1nc2cc(Cl)ccc2s1 | 63.5% | 86.4% | 8.52% (active) | 85.9% | 73.8% | 44.1% | 83.7% | 68.1% | 72.7% | 101%
5 | CCCOc1ccc(/C=N/Nc2cc(C)nc3ccc(Cl)cc23)cc1 | -44.4% (active) | -6.94% (active) | 104% | 58.6% | -58.3% (active) | 48.6% | 79.9% | 88.6% | -95.7% (active) | 64.8%
6 | O=C(CCN1CCCC1)c1ccc([N+](=O)[O-])cc1 | 100% | 101% | 84% | 116% | 98.4% | 99.8% | 101% | 105% | 102% | 104%
7 | O=C1Nc2ccc(F)cc2/C1=C\c1c(-c2ccccc2)nc2ccccn12 | 51.9% | 52.1% | 61.6% | 75.4% | 82.7% | 67.5% | 61.5% | 60.7% | 64.1% | 85.1%
8 | COc1ccc(N2CCN(c3ccc(NC4=C(Cl)C(=O)c5ncccc5C4=O)cc3)CC2)cc1 | 40.9% | 49.9% | 52.8% | 29.4% | 26.7% | 53% | 50.5% | 34.1% | 35.3% | 71%
9 | COc1cc(/C=C2\COc3ccc(-c4ccccc4)cc3C2=O)cc(OC)c1 | 61.3% | 60.7% | 51.8% | 98.9% | 75.8% | 57.9% | 86.3% | 75.9% | 71.9% | 97.7%
10 | CCCCCCCCOc1ccc(/C=N/Nc2cc(C)nc3ccc(Br)cc23)cc1 | 21% | 11.9% | 20% | 76.1% | 16.5% | 60.8% | 76.9% | 92.7% | 22.4% | 80.9%
11 | N#CC1C(C#N)C(C(=O)c2ccc(Br)cc2)N2c3ccccc3C=CC12 (stereo not given) | 23.7% | 37.4% | 12% | 80.4% | 84.6% | 76.8% | 61.3% | 63% | 78.7% | 95.7%
12 | CC(C)(C)c1ccc(NS(=O)(=O)c2ccc3nc(NC(=O)c4cnccn4)[nH]c3c2)cc1 | 28.6% | 11% | -30.3% (active) | 40% | 35.3% | 28.3% | 13.4% | 40.4% | 40.4% | 45.8%
13 | O=C1c2ccc3c4c(ccc(c24)C(=O)N1CCCNCc1ccccc1)C(=O)N(CCCNCc1ccccc1)C3=O | -57.7% (active) | -63.5% (active) | -97.2% (active) | -75.5% (active) | -87.7% (active) | -65.4% (active) | -99.2% (active) | -71.1% (active) | -75.6% (active) | -95.9% (active)
14 | CNC(=O)c1cccc(Cn2nc(C)c(NC(=O)c3ccc(COc4ccc(C(F)(F)F)cc4C)cc3)c2C)c1 | 55% | 44.4% | 82.2% | 46.8% | 44.4% | 40.1% | -16.8% (active) | 57% | 58% | 63.9%
15 | COC1=CC(=O)c2ccccc2C1=O | 99.7% | 38.9% | 33.7% | 105% | 52.6% | 65.7% | 47.8% | 74.2% | 4.09% (active) | 90%
16 | COc1cc(OC)cc(C(=O)C[n+]2cccc3cc[nH]c32)c1 | 108% | 97.1% | 86.9% | 93.1% | 102% | 96.5% | 97.3% | 89.8% | 93.8% | 100%
17 | CC(Sc1nc2sc3c(c2c(=O)n1-c1ccc(Cl)cc1)CCCC3)C(=O)Nc1nc(-c2ccc(Br)cc2)cs1 (stereo not given) | 95.4% | 94.7% | 95.9% | 96.6% | 97.2% | 95.6% | 97.4% | 88.9% | 96.3% | 105%
18 | COc1cc(/C(C)=C(\c2ccc(Cl)cc2)c2ccc(OCCN3CCCC3)cc2)ccc1F | 7.9% (active) | 8.92% (active) | 84.2% | 79.8% | 46.1% | 53% | 49.9% | 58% | 46% | 69.3%
19 | O=C(CSc1nc2sc3c(c2c(=O)n1-c1ccc(Cl)cc1)CCCC3)Nc1nc(-c2cccc(Br)c2)cs1 | 87.8% | 61.7% | 41.7% | 84.8% | 78.8% | 57.5% | 82.8% | 85.1% | 84.3% | 84.4%
20 | C=C(C)[C@@H]1CC[C@]2(C(=O)N[C@@H](Cc3ccccc3)C(=O)OC)CC[C@]3(C)[C@H](CC[C@@H]4[C@@]5(C)CCC(=O)C(C)(C)[C@@H]5CC[C@]43C)[C@@H]12 | 94% | 70.1% | 87.1% | 104% | 85.2% | 52.3% | 95.2% | 56.9% | 73.9% | 97.9%
21 | CCCOC(=O)N[C@H]1CCc2c(Cl)c(OC)c(OC)c(OC)c2-c2ccc(SC)c(=O)cc21 | 12.9% | 14.7% | 31.2% | 31% | 23.2% | 24% | -10.3% (active) | 30.9% | 10.7% | 68.8%
22 | Cn1ccc2c1CC1CN(Cc3ccco3)C(=O)C1C2C(=O)O (stereo not given) | 95.8% | 101% | 74.3% | 98% | 97.3% | 100% | 102% | 95.5% | 94.6% | 101%
23 | C[C@H](c1nc2ccc(N)cc2[nH]1)[C@H]1CC[C@H]2[C@@H]3CCC4=CC(=O)CC[C@]4(C)[C@H]3CC[C@]12C | 67.8% | 51.8% | 39.6% | 90.9% | 70.7% | 82.9% | 81.3% | 85% | 84.2% | 89.4%
24 | CC1(C)CC[C@]2(C(=O)O)CC[C@]3(C)C(=CC[C@@H]4[C@@]5(C)Cc6c([nH]c7ccccc67)C(C)(C)[C@@H]5CC[C@]43C)[C@@H]2C1 | 21.3% | 27.2% | 49.4% | 60% | 25.7% | 42.7% | 73.7% | 63.7% | 40.3% | 83.2%
25 | CCCCCCOc1ccc(/C=N/Nc2cc(C)nc3ccc(Cl)cc23)cc1 | -87.2% (active) | -42.3% (active) | -44.6% (active) | 2.26% (active) | -68.2% (active) | -39.4% (active) | 81.4% | 76.8% | -94.5% (active) | -30.3% (active)
26 | O=C(/C(=C/c1ccc([N+](=O)[O-])cc1)SCc1ccc(F)cc1)c1ccc(F)cc1 | 37.2% | 22% | 96.8% | 68.4% | 37.5% | 78.3% | 95.4% | 63.7% | 32% | 103%
